# Experimental data as given in PubChem BioAssay (EPA / NIEHS).
# Inconclusive results are not listed. Active and inactive are the calls of the source. Rule for the calls: active = hit-call score of the fitted dose curve at least 0.9, where 1 is the maximum; inconclusive = response in the unintended direction; inactive = score below 0.9.
# Molecular target: Androgen receptor (Homo sapiens) (UniProt P10275)
# Test: ATG_AR_TRANS: Attagene TRANS-FACTORIAL HepG2 Assay for human Androgen Receptor (AR) (AID 2282973)
# Conditions: HepG2 Attagene TRANS-FACTORIAL AR reporter transcription
# Outline: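 Transcriptional activity of an exogenous AR–Gal4 fusion read as GAL4-UAS reporter transcript levels in transfected human HepG2 cells after 24 h dosing. Detection via RT-PCR, 6-FAM labelling, HpaI digest and capillary electrophoresis; increase over DMSO baseline.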
# Androgen receptor (Homo sapiens), sequence (P10275 whole entry, looked up): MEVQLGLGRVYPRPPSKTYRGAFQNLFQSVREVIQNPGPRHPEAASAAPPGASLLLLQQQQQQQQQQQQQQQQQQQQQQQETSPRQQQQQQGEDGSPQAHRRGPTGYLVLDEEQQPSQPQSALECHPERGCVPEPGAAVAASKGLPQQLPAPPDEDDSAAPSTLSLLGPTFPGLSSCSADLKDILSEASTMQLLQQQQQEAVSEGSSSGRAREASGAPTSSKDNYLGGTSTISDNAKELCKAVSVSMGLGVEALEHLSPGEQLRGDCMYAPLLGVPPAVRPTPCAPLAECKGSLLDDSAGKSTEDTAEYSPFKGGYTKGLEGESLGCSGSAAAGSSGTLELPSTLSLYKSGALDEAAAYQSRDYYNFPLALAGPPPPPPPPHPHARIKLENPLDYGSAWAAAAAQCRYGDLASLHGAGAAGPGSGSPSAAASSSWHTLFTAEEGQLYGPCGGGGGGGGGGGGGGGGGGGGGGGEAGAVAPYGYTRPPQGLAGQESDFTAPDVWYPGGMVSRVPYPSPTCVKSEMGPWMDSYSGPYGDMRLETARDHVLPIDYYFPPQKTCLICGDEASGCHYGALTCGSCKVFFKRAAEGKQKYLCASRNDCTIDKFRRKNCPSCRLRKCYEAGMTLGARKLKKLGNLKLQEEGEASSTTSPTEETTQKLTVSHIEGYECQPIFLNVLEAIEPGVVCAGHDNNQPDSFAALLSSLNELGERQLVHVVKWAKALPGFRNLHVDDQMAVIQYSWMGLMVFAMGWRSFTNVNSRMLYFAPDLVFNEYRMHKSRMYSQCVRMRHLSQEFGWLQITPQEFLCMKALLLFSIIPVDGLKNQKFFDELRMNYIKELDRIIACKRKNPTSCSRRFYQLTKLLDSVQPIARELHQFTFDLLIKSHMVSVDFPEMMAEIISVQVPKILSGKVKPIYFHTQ
row,Structure (SMILES),outcome
1,C[Si](O[Si](C)(C)C)O[Si](C)(C)C,inactive
2,NNC(=O)OCc1ccccc1,inactive
3,OCCN(CCO)c1cccc(Cl)c1,inactive
4,CCCC1CCOC(C)S1 (configuration not stated),inactive
5,COC(OC(C)=O)c1ccccc1 (configuration not stated),inactive
6,COC(=O)Cc1cccc2ccccc12,inactive
7,c1ccc(-c2ccccn2)nc1,inactive
8,CC1=CC2C3C=CC(C3)C2C1C (configuration not stated),inactive
9,C#CC(C)N(C)C(=O)Nc1ccc(Cl)cc1 (configuration not stated),inactive
10,CC(=O)O[C@@H]1C[C@@H]2CC[C@@]1(C)C2(C)C,inactive
11,COc1cc(C(C)C)ccc1C,inactive
12,CCN(CC)c1ccc2c(c1)Oc1cc(N(CC)CC)ccc1C21OC(=O)c2ccccc21,inactive
13,CCC(C)(C)C1CCC(=O)CC1,inactive
14,N=C1C=CC(=C(c2ccc(N)cc2)c2ccc(N)cc2)C=C1,inactive
15,COc1cc(C=O)ccc1O,inactive
16,O=C1CCCCCCCCCCCC(=O)OCCO1,inactive
17,CN(C)CCOc1ccc(/C(=C(/CCCl)c2ccccc2)c2ccccc2)cc1,inactive
18,CCCCCCCCCC(C)=O,inactive
19,CCCCCCOC(=O)c1ccc(O)cc1,inactive
20,CCCCCCCCCCCC[N+](C)(C)Cc1ccccc1,inactive
21,Cc1ccc(O)cn1,inactive
22,O=Nc1ccc(Nc2ccccc2)cc1,inactive
23,CCOC(OCC)C(=O)c1ccccc1,inactive
24,COc1ccc(CCO)cc1,inactive
25,C=COC(=O)C(C)(C)CCCCCC,inactive
26,CC(C)c1ccc2cc(C(C)C)ccc2c1,inactive
27,CN(C)c1ccc(C(c2ccccc2)c2ccc(N(C)C)cc2)cc1,inactive
